Bioassay records from PubChem BioAssay.
MEP2-GFP yeast: yeast TOR pathway MEP2-GFP modulation | S. cerevisiae MEP2-GFP strain, flow cytometry GFP, 3 h; 100% = DMSO control level | GFP response vs DMSO, % at 10 µM | actives 0.51% (n = 330,000) | AID 2016;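 active = GFP response versus DMSO above a set limit, roughly screen mean plus 3 SD, cut at about 180% in these data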;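 also: median GFP fluorescence of the barcode-gated MEP2-GFP cells per well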
AGP1 TOR yeast: alters AGP1-GFP fluorescence in TOR pathway yeast screen | S. cerevisiae AGP1-GFP multiplex flow cytometry, 3 h; GFP as percent of DMSO wells | GFP response vs DMSO, % at 10 µM | actives 0.02% (n = 320,000);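 active = GFP response relative to DMSO above a set limit, near screen average plus 3 SD, cut at about 150% in these data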;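 also: median GFP channel fluorescence of the gated AGP1 strain per well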
LAP4-GFP MLPCN: modulators of TOR pathway LAP4-GFP in S. cerevisiae | S. cerevisiae LAP4-GFP multiplex, flow cytometry GFP, 3 h; median GFP as percent of DMSO wells | GFP response vs DMSO, % at 10 µM | actives 0.34% (n = 320,000) | AID 2023;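 active = GFP response vs DMSO above a set limit, about the screen mean plus 3 SD, cut at about 150% in these data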
Efflux pump inh: inhibitors of Candida antifungal efflux pumps expressed in yeast | S. cerevisiae Candida pump triplex, Nile Red efflux | inhibition, % at 10 µM | actives 0.44% (n = 330,000) | AID 485275;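 active = plate passing quality check with inhibition over a set limit, or well fluorescence over plate mean plus 4 SD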;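 also: Nile Red retained in pooled yeast measured as flow cytometry median fluorescence; 0% = buffer negative control and 100% = Enniatin B positive control; higher means more Nile Red kept so more efflux inhibition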
RPL19A TOR yeast: modulators of TOR pathway RPL19A-GFP in S. cerevisiae; S. cerevisiae RPL19A-GFP strain, flow cytometry, 3 h; active compounds read low; percent response vs DMSO, % at 10 µM; actives 0.3% (n = 330,000);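 active = percent response vs DMSO below 50%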;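 also: median channel GFP fluorescence of the barcoded RPL19A-GFP strain; ratio of sample median GFP to plate DMSO average so 100% = DMSO; lower means less RPL19A-GFP as with rapamycin TOR inhibition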
CIT2 TOR yeast: alters CIT2-GFP fluorescence in TOR pathway yeast screen; GFP response vs DMSO, % at 10 µM; actives 0.065% (n = 320,000); AID 2029; S. cerevisiae CIT2-GFP strain, flow cytometry, 3 h; 100 means same as DMSO wells;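 active = GFP response relative to DMSO above a set limit, near the screen mean plus 3 SD, cut at about 150% in these data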;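 also: ratio of well median GFP fluorescence to mean of DMSO wells on the plate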
Cmpd fluor yeast: compound fluorescence in yeast efflux pump counter-screen; S. cerevisiae AD/pABC3, flow cytometry; shares compounds with Efflux pump inh; AID 588517; fluorescence ratio to DMSO, % at 10 µM; actives 4% (n = 1,700);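 active = fluorescence ratio to DMSO above its plate's cutoff, the plate mean ratio plus 5 SD, cut at about 210% in these data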;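 also: unstained yeast with no Nile Red so the signal is compound autofluorescence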
CaMdr1 efflux inh: blocks the Candida albicans Mdr1 efflux pump in yeast. shares compounds with Efflux pump inh. S. cerevisiae AD/CaMDR1, Nile Red efflux, flow cytometry. inhibition, % at 10 µM. actives 1% (n = 1,700). AID 588518; in the data active = inhibition above about 26%;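 also: 0% = DMSO vehicle and 100% = reference inhibitor; higher means more Nile Red retained so more efflux inhibition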
Cdr2 pump inh: Candida Cdr2 efflux pump inhibition. shares compounds with Efflux pump inh. S. cerevisiae AD/CaCDR2, Nile Red retention, flow cytometry. Nile Red retention ratio vs DMSO, % at 10 µM. actives 4% (n = 1,700); in the data active = Nile Red retention ratio vs DMSO above about 190%;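 also: higher ratio means more blocking of Cdr2 efflux of the dye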
Cdr1 pump inh: Candida Cdr1 efflux pump inhibition; inhibition, % at 10 µM; shares compounds with Efflux pump inh; actives 1% (n = 1,700); S. cerevisiae AD/CaCDR1, Nile Red efflux, flow cytometry;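 active = inhibition above the screen-wide mean plus twice its standard deviation, cut at about 32% in these data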
* marks the source's active call; other numbers are inactive results; · = no result shown. A selection: hits, their analogues and other compounds. The true share with any hit is near 1.3%.

SMILES	MEP2-GFP yeast	AGP1 TOR yeast	LAP4-GFP MLPCN	Efflux pump inh	RPL19A TOR yeast	CIT2 TOR yeast	Cmpd fluor yeast	CaMdr1 efflux inh	Cdr2 pump inh	Cdr1 pump inh
Cc1nnc(NC(=O)c2sc3nc(-c4cccs4)cc(C(F)(F)F)c3c2N)s1	112	107	108	1.3*	100	97	131	0	137	0
CCOC(=O)N1CCN(C(=S)NC(=O)c2ccc(F)c(F)c2)CC1	100	104	106	1.6*	95	111	95	0	104	0
S=C(NCCCN1CCOCC1)N1CCN(c2nc(-c3ccccc3)cs2)CC1	108	106	103	1.3*	107	113	89	0	97	0
CC(NC(=O)c1ccccc1F)c1nnc(SCC(=O)NC2CCCC2)n1C (configuration not stated)	101	93	93	0	101	100	·	·	·	·
CCCCc1nnc(NC(=O)COc2ccc3c(C)cc(=O)oc3c2)s1	109	112	115	0	109	107	100	0	100	0
CCOc1ccc(-c2cc(C(=O)N3CCN(C)CC3)c3ccccc3n2)cc1	99	100	96	0	94	90	99	0	105	0
Cc1nn(-c2ccccc2)nc1C(=O)OCC(=O)N1CCC(C)CC1	111	93	100	0	99	106	·	·	·	·
C=C[C@](C)(CC[C@@]1(C)C(C)CC(OC2OC(C)C(OC3OC(COC(C)=O)C(O)C(O)C3O)C(O)C2O)[C@@]2(C)C(C)=CCCC12)OC1OC(C)C(O[C@@H]2O[C@@H](C)C(O)C(O)[C@H]2O)C(O)C1O (some centres not stated)	85	87	93	1.4*	89	85	113	0	129	0
COc1ccccc1C(=O)Nc1ccc(C2=NNC(=O)CC2C)cc1 (configuration not stated)	100	85	88	1.0*	96	93	99	0	108	0
CCCCCCCCCCCCCCCC[n+]1ccc(/C=N/O)cc1	96	85	118	2.0*	93	94	108	0	118	0
COc1cccc(NC(=O)c2cc3c(=O)n4ccccc4nc3n(CC(C)C)c2=N)c1	97	100	114	1.6*	98	110	99	0	95	0
CC(=O)c1cccc(OCC(O)CNCCOc2ccc(C)cc2)c1 (configuration not stated)	110	102	89	0	103	94	·	·	·	·
COc1ccc(-c2nnn(CC(=O)N(CC(=O)NC3CCCC3)c3ccccc3F)n2)cc1OC	95	92	87	0	97	94	·	·	·	·
CCC1Nc2ncnc(N3CCN(c4ccccn4)CC3)c2N(Cc2ccc(Br)cc2)C1=O (configuration not stated)	105	113	111	0	107	107	112	0	121	0
Cc1ccc(NC(=O)COC(=O)c2ccc([N+](=O)[O-])s2)c(C)c1	106	100	95	0	106	104	·	·	·	·
COC(=O)[C@@]1(Cc2ccc(OC)cc2)[C@@H]2C(=CC(=O)[C@H]2CC(=O)C(=O)N(C)C)CN1C(=O)c1ccccc1	94	100	107	0	104	111	·	·	·	·
Cc1nn(C)cc1/C=N\NC(=O)c1csc2c1CCCC2	84	97	87	7.4*	98	95	109	0	106	0
CCN(CC)C(=O)Cn1c(C)c(/C=C/c2cc[n+](C)cc2)c2ccccc21	141	106	103	0	107	123	365*	0	121	0
CNC(=O)c1cccc(N2CCCC2=O)c1	89	95	88	0	99	83	·	·	·	·
N/C(=N\OC(=O)Cc1cccs1)c1ccc(Cl)cc1	97	94	99	0	96	96	105	0	97	0
